CD40 NFkB inh – CD40 pathway inhibition in BL2 cells; BL2 NF-kB luciferase reporter, CD40L-induced, 4 h; inhibition, % at 10 µM; hit rate 0.94% among 83,000;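 active = mean inhibition of at least 50% with a set share of replicates also reaching that level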;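 note: 0% = neutral control wells and 100% = IKK inhibitor VII at 50 µM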
An asterisk follows results filed as active; [ ] = another dose, or the depositor's remark. The full list was thinned out, with hits kept by preference.

SMILES	CD40 NFkB inh
C[C@@H]1CCn2cc(nn2)COC[C@@H](c2ccccc2)NC1=O	10.7[25 µM]
COc1cc2c(cc1OC)CN(CC(=O)NC(=O)NC(C)(C)C)CC2	-0.1
Cc1ccc(S(=O)(=O)N2CC=C(N)N2)cc1	-1.9
C[C@@H](NC(=O)[C@@H]1[C@@H](CO)[C@@H]2Cn3c(cccc3=O)[C@@H]2N1CC1CCCC1)c1ccccc1	0.5
Cc1cc(=O)oc2cc(OC(C)C(=O)N3CCOCC3)c(Cl)cc12 (configuration not stated)	0.7
OCCN1CCN(CCCN2c3ccccc3Sc3ccc(C(F)(F)F)cc32)CC1	50.7*
C[C@@H]1CCCCO[C@H](CN(C)C(=O)Nc2ccc(C(F)(F)F)cc2)[C@H](C)CN([C@H](C)CO)C(=O)c2cc(NS(=O)(=O)c3cn(C)cn3)ccc2O1	11.8[25 µM]
COC(=O)Nc1ccc(NC(C)=O)cc1	3.1
CC(=O)c1cccc(NC(=O)/C=C/c2ccc(S(=O)(=O)N3CCOCC3)cc2)c1	8.4
CC(C)C[C@@H](C=O)NC(=O)[C@H](CC(C)C)NC(=O)[C@H](CC(C)C)NC(=O)OCc1ccccc1	63.8*[25 µM]
C=C(CN(C)C)C(=O)c1ccc(C)cc1C	92.8*
COc1cccc(CN(C)C[C@H]2OCc3ccccc3-c3c(n(C)c4ccccc34)C(=O)N([C@H](C)CO)C[C@H]2C)c1	19.4
CC(=O)NCCc1ccc(C(=O)COC(=O)c2ccco2)cc1	-1.4
Cn1cccc1/C=N/NC(N)=S	4.1
CC(C)COC(=O)N(C)C[C@H]1OCc2ccccc2-c2c(n(C)c3ccccc23)C(=O)N([C@@H](C)CO)C[C@@H]1C	5.1[25 µM]
NC(=S)NN=Cc1nccc2c(C(F)(F)C(F)(F)C(F)(F)F)cccc12	31.2
Cc1cc(C(=O)Nc2cc(S(C)(=O)=O)ccc2Cl)no1	0.2
Cn1nc(-c2ccc(N3CCOCC3)c(NS(=O)(=O)c3ccccc3)c2)c2ccccc2c1=O	16.1
O=C(Cc1ccccc1)N1CC[C@@H]2[C@@H](CO)Nc3ccc(-c4cccc(F)c4)cc3[C@@H]21	-15.9[25 µM]
CC(=O)N(C)C[C@@H]1Oc2ccc(NS(C)(=O)=O)cc2C(=O)N(C)C[C@@H]1C	-0.9
C[C@@H]1CN([C@@H](C)CO)C(=O)c2cccc(NC(=O)CCCCCC(=O)Nc3ccccc3N)c2O[C@H]1CN(C)S(=O)(=O)c1cn(C)cn1	-13.4[25 µM]
CC(C)NC(=O)Nc1ccc2c(c1)C(=O)N(C)C[C@@H](C)[C@@H](CN(C)C)O2	11.2
CC1Cc2ccccc2N1C(=O)c1cnsn1 (configuration not stated)	7.0
CCOC(=O)c1cn2nc(N3CCCC3)ccc2n1	-2.2
O=S(=O)(c1cccc2cnccc12)N1CCCNCC1	-6.1[25 µM]
SMILES	CD40 NFkB inh
CN(C)c1ncnc(N(C)C)c1[N+](=O)[O-]	-0.9
C[C@@H]1CN(C)C(=O)c2cc(N(C)C)ccc2O[C@@H]1CN(C)C	3.4
Cc1ccc(OCCn2cnc3c(N)ncnc32)cc1	84.4*
Cc1cc(C)nc(NC(N)=NC(C)c2ccccc2)n1 (configuration not stated)	26.0
Cc1ccc(S(=O)(=O)N(C)C[C@@H]2OCCCC[C@H](C)Oc3ccc(NS(=O)(=O)c4ccccc4)cc3C(=O)N([C@H](C)CO)C[C@H]2C)cc1	18.3
CN(C)C(=S)N=c1ssc(=S)n1Cc1ccccc1	44.3*
O=C(Nc1cc(F)ccc1F)N1CC(=O)N2[C@@H](CO)[C@H](c3ccc(/C=C/c4ccccc4)cc3)[C@@H]2C1	9.9[25 µM]
CN1c2ccc(-c3cccc(F)c3)cc2[C@H]2[C@H](CCN2C(=O)C2CCCC2)[C@H]1CO	54.0*
O=C(c1ccc(-c2ccc(Cl)cc2)o1)N1CCN(c2ccc([N+](=O)[O-])cc2Cl)CC1	48.6*
O=[N+]([O-])c1ccc(Sc2ccccn2)nc1	-12.5
O=[N+]([O-])c1cccc2cnccc12	10.5
COc1ccccc1-c1ccc([C@H]2[C@@H](CO)N[C@@H]2CNC(=O)C2CCC2)cc1	6.5
O=C(c1ccncc1)N1CC[C@@H]2[C@H](CO)Nc3ccc(-c4ccc(F)cc4)cc3[C@@H]21	-47.0[25 µM]
CN(CC(=O)Nc1ccccc1Cl)C(=O)COC(=O)c1ccc(S(=O)(=O)C(F)F)cc1	7.2
O=C(/C=C/c1ccccc1)CC(O)(c1ccccc1)C(F)(F)F (configuration not stated)	22.4
C=C(CC)C(=O)c1ccc(OCC(=O)O)c(Cl)c1Cl	40.8*
O=C(C[C@@H]1C[C@@H]2c3cc(NC(=O)NC4CCCC4)ccc3O[C@@H]2[C@@H](CO)O1)NCc1ccccn1	4.9
COc1ccc(OCCOCCN2CCOCC2)cc1	16.5
Cc1ccc(C(=O)Nc2nc3ccccc3n2CCN2CCCC2)cc1	-61.6
CCCNC(=O)N1[C@@H](C#N)[C@@H](c2ccc(C3=CCCCC3)cc2)[C@@H]1CO	22.4[25 µM]
C[C@H](CO)N1C[C@H](C)[C@H](CN(C)S(=O)(=O)c2ccccc2)OCc2ccccc2-c2c(n(C)c3ccccc23)C1=O	5.7
C[C@H]1CN([C@@H](C)CO)C(=O)c2ccccc2-c2ccccc2CO[C@H]1CN(C)Cc1ccccc1C(F)(F)F	33.1[25 µM]
CN(C)CC#Cc1ccc([C@@H]2[C@H](CO)N3CCCCN(CC4CC4)C[C@@H]23)cc1	-8.7
C/C=C/c1ccccc1[C@@H]1[C@H](C#N)N(C(=O)c2cccnc2)[C@H]1CO	-7.1[25 µM]
Cc1cc(Br)c(OCc2ccc(C(=O)N/N=C/c3ccc[nH]3)cc2)c(Br)c1	75.0*
SMILES	CD40 NFkB inh
CS(=O)(=O)c1ccc(C(=O)OCC(=O)NC(=O)C2COc3ccccc3O2)cc1[N+](=O)[O-] (configuration not stated)	94.9*
CC(=O)Nc1ccc2c(c1)C(=O)N(C)C[C@H](C)[C@H](CN(C)C(C)=O)O2	-5.7
COc1ccc(NC(=O)N2C[C@@H]3[C@H](c4ccccc42)[C@H](CO)N3Cc2ccccn2)cc1	-22.2[25 µM]
Cc1noc(/C=C/c2ccccn2)c1[N+](=O)[O-]	42.5*
COc1ccc2sc(N(CCCN(C)C)C(=O)c3ccc(C(=O)c4ccccc4)cc3)nc2c1	9.0
N#Cc1ccc(-c2ccc3c(c2)[C@H]2[C@H](CCN2C(=O)C2CCC2)[C@@H](CO)N3)cc1	46.8
C(=NN1CCCCCC1)c1ccc2ccccc2n1	76.8*
C[C@H]1CN(C)C(=O)c2cccnc2O[C@@H]1CN(C)S(C)(=O)=O	10.0
C[C@@H]1CN([C@H](C)CO)C(=O)c2c(c3ccccc3n2C)-c2ccccc2CO[C@@H]1CN(C)C(=O)Nc1cccc(C(F)(F)F)c1	19.6[25 µM]
N#Cc1ccc(-c2ccc3c(c2)[C@@H]2[C@@H](CCN2C(=O)C2CC2)[C@H](CO)N3)cc1	2.4
Cc1cc(C(=O)COc2cccnc2[N+](=O)[O-])c(C)n1Cc1ccco1	-20.2
COc1cccc(-c2ccc3c(c2)[C@@H]2[C@@H](CCN2C(=O)C2CCCC2)[C@H](CO)N3)c1	-2.9
COc1cccc(S(=O)(=O)N(C)C[C@H]2OCc3ccccc3-c3c(n(C)c4ccccc34)C(=O)N([C@@H](C)CO)C[C@H]2C)c1	61.1*[25 µM]
Cc1cc(C(=O)COc2ncnc3sccc23)c(C)n1C	-76.1
Cn1cc(/C=C/C(=O)c2ccccc2)c2ccccc21	33.2*
N#C/C(=C\c1ccc(O)c(O)c1)C(=O)NC1CCC(CC2CCC(NC(=O)/C(C#N)=C/c3ccc(O)c(O)c3)CC2)CC1 (configuration not stated)	18.0[25 µM]
Cc1cc(C(N)=O)c2ccccc2n1	5.4
